Test results from PubChem BioAssay (NCATS).
Where “and” joins values, the source holds several entries; their conditions need not be identical. Equal entries are not always repeated. Results filed as inconclusive are left out. A number with no mark means an inactive call. Calls of active or inactive are those of the source. Calls follow the shape of the dose curve; as a rule, active = well fitted curve in the direction sought with a large enough effect; inconclusive = small, poorly fitted or top-dose-only effect, or another doubt; inactive = no such curve, though single readings can be large; an effect the other way counts as inactive or inconclusive.

Tests used:
[1] = Viability qHTS for spleen associated tyrosine kinase inhibitor (SYKi) naive MV4-11 cells (AID 1963823); also: nearly all actives have a fitted effect of over 40% in size
Procedure, shortened: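 CellTiter-Glo luminescence, 10 min room-temperature incubation, gave viability. Cells: naive MV4-11 (500/well), treated 72 hr at 37 C, 5% CO2.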

[2] = Viability qHTS for spleen associated tyrosine kinase inhibitor (SYKi) drug resistant MV4-11 cells (AID 1963824); also: nearly all actives have a fitted effect of over 35% in size
Procedure, shortened: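 SYK-inhibitor-resistant MV4-11 AML cells were seeded at 500 per well onto compound and cultured 72 hours (37 °C, 5% CO2). CellTiter-Glo was then added, and after 10 min at room temperature, luminescence gave viability.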

[3] = Cellular viability qHTS for adrenocortical cancer (ACC) cell line SW-13 (AID 1963989); settings: SW-13 ACC cells viability, CellTiter-Glo, 48 h; activity (max response): active compounds read low; also: nearly all actives have a fitted effect of over 65% in size;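 as to activity (max response): cells grown in serum-free medium with ITS supplement; % is scaled to controls: 0 for no effect and ±100 for the full control effect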
Procedure, shortened: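 IC50 and maximal-response values come from four-parameter logistic fits of titration data. SW-13 cells in serum-free medium received compounds (up to 46 uM final) for 48 h before CellTiter-Glo luminescence.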

[4] = Cellular viability qHTS for adrenocortical cancer (ACC) cell line NCI-H295R (AID 1963990); also: nearly all actives have a fitted effect of over 60% in size
Procedure, shortened: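 Adrenocortical carcinoma cells, suspended at 300 000 cells/mL in serum-free DMEM plus ITS, rested overnight before pin transfer of compound. After two days' incubation, ATP-dependent luminescence was recorded and curve-fitted.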
Potency is read from the fitted curve at half-maximal effect.

| SMILES | Potency [1] | Potency [2] | Potency [3] | Potency [4] | activity (max response) [3] |
| --- | --- | --- | --- | --- | --- |
| CN[C@H]1CC[C@@H](c2ccc(Cl)c(Cl)c2)c2ccccc21 | 6610 nM (active) | 7.42 µM (active) | 20.6 µM (active) and 28.2 µM (active) | 4.61 µM (active) and 8.91 µM (active) | – |
| CC(C)(O)CS(=O)(=O)Nc1ccc2c(c1)CCN(C(=O)COc1cccnc1)C2 | 20.9 nM (active) | 0.0295 µM (active) | 282 nM (active) | 112 nM (active) | – |
| CN[C@@H]1C[C@H]2O[C@@](C)([C@@H]1OC)n1c3ccccc3c3c4c(c5c6ccccc6n2c5c31)C(=O)N[C@H]4O | 11.9 nM (active) | 0.0237 µM (active) | 376 nM (active) | 150 nM (active) | – |
| C[C@@H]1CC(=O)Nc2cccc(-c3cnn(C(C)(C)C)c3)c2N1 | 14800 nM (active) | 11.8 µM (active) | – | inactive | 2.32% |
| O=C1Nc2ccc(Cl)cc2[C@@](C#CC2CC2)(C(F)(F)F)O1 | 16.6 µM (active) and 5.17 µM (active) | 13.2 µM (active) and 5.8 µM (active) | 18.4 µM (active) and 25.1 µM (active) | 22400 nM (active) | – |
| CC(=O)[C@]1(O)Cc2c(O)c3c(c(O)c2[C@@H](O[C@H]2C[C@H](N)[C@H](O)[C@H](C)O2)C1)C(=O)c1ccccc1C3=O | 75 nM (active) | 119 nM (active) and 83.3 nM (active) | 46.1 nM (active) and 2 µM (active) | 1.84 µM (active) and 2.24 µM (active) | – |
| C[C@]12CCC(=O)C=C1CC[C@@H]1[C@@H]2CC[C@@]2(C)[C@H]1CC[C@]2(O)C(=O)CO | inactive | inactive | – | inactive | -2.88% |
